# Shown are actives, neighbours in structure and some others; about 2.2% of the full set was active somewhere.
# IEC-6 cytotox: kills IEC-6 intestinal cells in KLF5 counter-screen; IEC-6 cytotoxicity, luminescence viability; inhibition, % at 5 µM; 290,000 tested, 0.78% active; AID 1825; in the data active means inhibition above about 22%;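 further: 0% = plate median of test compound wells and 100% = cytotoxic reference compound wells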
# Ba/F3 V617F tox: loss of viability in JAK2V617F-driven Ba/F3 cells; Ba/F3 EpoR-JAK2V617F viability, ATP luminescence; inhibition, % at 5.6 µM; 220,000 tested, 1.1% active;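 active means inhibition above the campaign mean plus 3 SD over all tested compounds, cut at about 24% in these data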;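 further: cytokine-independent growth of Ba/F3 cells driven by EpoR plus mutant JAK2; 0% = DMSO-treated cells and 100% = JAK inhibitor I control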
# KLF5 inh: inhibitors of KLF5 expression; 290,000 tested, 0.23% active; AID 1700; inhibition, % at 5 µM; DLD-1 KLF5 promoter-luciferase reporter, luminescence;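 active means inhibition above a per-plate limit of that plate's mean compound inhibition plus 3 SD, cut at about 60% in these data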;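 further: 0% = DMSO wells and 100% = LY294002 at 200 µM; higher means less KLF5 promoter-driven luciferase light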
# aSyn 5UTR inh: MLPCN primary screen, SNCA 5' untranslated region; inhibition, % (tested at 7.5 µM); 300,000 tested, 0.82% active; alpha-synuclein 5'UTR reporter, inhibitor activity; in the data active means inhibition above about 60%;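 further: H4 neuroglioblastoma cells stably carrying SNCA 5'UTR luciferase fusion; 0% = DMSO wells and 100% = positive control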
# APP transl inh: APP translation inhibition. SH-SY5Y APP 5'UTR-luciferase reporter, luminescence. inhibition, % at 2 µM. 190,000 tested, 0.82% active;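 active means inhibition above a set limit, derived from the sample mean plus 3 SD, cut at about 45% in these data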
# BaF3 tox: parental Ba/F3 viability inhibition as JAK2V617F counter-screen; inhibition, % at 5.6 µM; CellTiter-Glo ATP luminescence; 220,000 tested, 1.1% active;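 active means inhibition above a per-campaign cutoff, the mean inhibition of all tested compounds plus 3 SD, cut at about 27% in these data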;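 further: 0% = DMSO wells and 100% = JAK Inhibitor I control wells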
# Numbers without * were called inactive; ? = inconclusive; / = no result shown.
SMILES,IEC-6 cytotox,Ba/F3 V617F tox,KLF5 inh,aSyn 5UTR inh,APP transl inh,BaF3 tox
NC1=NC[C@@H](Cc2ccc(O)cc2)N1CCC12CC3CC(CC(C3)C1)C2,/,/,/,30,/,/
Cc1ccc(C(c2cc(Cl)c3cccnc3c2O)N2CCN(C)CC2)cc1 (stereo not given),1,/,27,66*,/,/
Cc1c(NC(=O)Nc2cccs2)cccc1[N+](=O)[O-],10,12,-22,-71,5,29*
Cc1n(C)c2cc(Cl)ccc2[n+]1Cc1ccccc1,3,56*,-15,16,5,94*
Cc1cc(C)c2c(c1)/C(=N\N=c1\sc3ccccc3n1C)C(=O)N2,1,1,-17,-107,/,39*
O=C(Nc1nnc(S(=O)(=O)N2CCN(c3ccc(F)cc3)CC2)s1)c1ccccc1,3,/,-110,-63,/,/
Cc1nnc(SCC(=O)NC(C)(C)C)n1NCc1cccc(Br)c1,1,/,-8,7,/,/
O=C1N/C(=C/c2ccc(N3CCOCC3)o2)C(=O)N1c1cccc(Cl)c1,-2,-1,4,-39,76*,-4
Cc1ccc(NC(=S)N(Cc2cccc(Br)c2)CC2CCC(C(=O)O)CC2)cc1 (stereo not given),-6,-3,-18,-32,-16,6
CCN(CCO)c1ccc(N=Nc2cc(C)[nH]n2)cc1,-5,-5,41,102*,/,-1
CC(=O)c1ccc(OCC(C)C)c(CC(C(N)=O)C(N)=O)c1,-6,0,-9,4,-4,6
O=C1N/C(=C/c2ccc(Br)cc2)C(O)=C1C=NCc1ccccc1,-1,-1,-16,-27,59*,6
Cc1cc(C(=O)N/N=C/c2ccco2)c2ccccc2n1,4,4,-2,1,-8,7
CC1CCN(S(=O)(=O)c2ccc(NC(=O)c3ccncc3)cc2)CC1,3,/,-37,-1,/,/
O=C(c1ccccc1)N1C(=O)C(c2ccccc2)Oc2ccccc21 (stereo not given),3,0,-9,82*,/,-1
Oc1c(N=NC(=S)Nc2ccccc2F)c2ccccc2n1Cc1ccc(Cl)cc1,-3,1,-18,70*,23,6
COc1ccc(OC)c(/C=N/NC(=O)c2[nH]ncc2Br)c1,-1,-5,-94,-2,/,-1
c1ccc(-c2nnc(NC3=NCCC3)o2)cc1,-1,6,-92,-7,-122,7
CCN(CC)c1ccc(NC(=O)CCCCC(=O)Nc2ccc(N(CC)CC)cc2)cc1,/,/,/,63*,/,/
COc1cc(OC)cc(C(=O)NC(=S)NNC(=O)c2cnccn2)c1,-7,-3,-11,73*,9,4
O=C(CSc1nc(=O)n(CCCN2CCOCC2)c2c1CCC2)Nc1ccc([N+](=O)[O-])cc1,/,/,/,-8,/,/
CCn1cc(CNC(=O)c2cc(COc3ccc(F)cc3Cl)on2)cn1,-1,-2,-15,10,-1,0
CSC(C(=O)c1cc2ccccc2o1)c1ccccc1 (stereo not given),/,/,/,-88,/,/
Cc1ccc(-c2cc(C(=O)N3CCCC3)no2)cc1,0,-1,-114,?,-208,1
Cc1onc(C(=O)NC2CCCCC2)c1[N+](=O)[O-],1,/,-58,-4,/,/
SMILES,IEC-6 cytotox,Ba/F3 V617F tox,KLF5 inh,aSyn 5UTR inh,APP transl inh,BaF3 tox
NC(=O)c1sc2nc3c(c(-c4ccco4)c2c1N)CCC3,-18,4,19,20,10,5
O=C(C[n+]1cc(-c2ccccc2)n2c1CCCCC2)c1ccc(Cl)cc1,1,53*,-3,-6,2,56*
CCOC(=O)N1CCN(C(=O)COC(=O)c2ccc(S(=O)(=O)N(CC)CC)cc2)CC1,/,/,/,-12,/,/
Cc1ccc(C)c(Cn2c(O)c(N=NC(=S)Nc3ccccc3F)c3ccccc32)c1,-3,2,8,72*,14,0
O=C(N/N=C/c1ccc(O)c2ncccc12)c1cccc(Br)c1,20,92*,5,67*,63*,52*
Oc1cccc2ccc(N3CCOCC3)nc12,-2,/,-26,-19,/,/
O=S(=O)(c1ccc(Cl)cc1)N1c2ccccc2Oc2nc3ccccc3nc21,-2,1,-12,-96,-15,5
CCCC(=O)NC(c1ccc(OC)c(OC)c1)c1cc(Cl)c2cccnc2c1O (stereo not given),-1,-5,-3,50,53*,2
C=CCn1cccc(C(=O)Nc2ccc(OC)c(Cl)c2)c1=O,8,/,-72,-84,/,/
CC(=O)N1C=Cc2c(c(C)c3c([nH]c4ccccc43)c2C)C1,69*,80*,24,/,/,69*
COCCNC(=O)CN1CCC(NC(=O)c2ccco2)CC1,-3,1,-23,13,-5,46*
CC(=O)c1c(C)[nH]c(C(=O)COc2cc(C)ccc2C(C)C)c1C,17,45*,-11,23,4,40*
COc1cccc(-c2cc(C(F)(F)F)n3nc(N)nc3n2)c1,4,1,-5,26,10,2
O=[N+]([O-])c1cccc(-c2ccc(/C=N/Nc3nc(N4CCCCC4)nc(N4CCCCC4)n3)o2)c1,-5,-2,-23,73*,-23,-4
CCCCCn1ccc(=N)cc1,-5,67*,-15,19,7,62*
COc1ccc(C(=O)Nn2c(SCC(=O)NCC3CCCO3)nc3ccccc3c2=O)cc1 (stereo not given),3,7,-47,87*,-57,8
CCOC(=O)CSc1n[nH]c(NC(=O)CC)n1,12,3,-7,9,-16,4
COC(=O)Cc1ccc(NC(=O)c2ccc(C(C)(C)C)cc2)cc1,5,-3,40,124*,84*,-1
C#CC[N+]1(CC#Cc2ccccc2)CCCCC1,-8,46*,-26,8,14,59*
COc1ccc(-c2nnc(NC(=O)c3ccc4c(c3)OCCO4)o2)cc1,6,/,9,105*,/,/
CCOc1ccc(N(C)S(=O)(=O)c2cc(-c3cc(C)no3)ccc2C(C)C)cc1,1,/,-16,-13,/,/
CN(C)S(=O)(=O)c1cccc(NC(=O)CSc2nnnn2-c2ccccc2)c1,4,4,-13,3,/,0
CCc1nnc(NC(=O)CCC(=O)NC2CCCC2)s1,-1,/,-29,-16,/,/
Cc1nn(Cc2cccc(F)c2)c(C)c1NC(=O)c1ccc(COc2ccccc2Cl)cc1,-1,-4,-32,69*,-4,2
O=[N+]([O-])c1ccc(-c2ccc(/C=N/Nc3nc(N4CCCCC4)nc(N4CCCCC4)n3)o2)cc1,-1,-3,-43,36,3,7
SMILES,IEC-6 cytotox,Ba/F3 V617F tox,KLF5 inh,aSyn 5UTR inh,APP transl inh,BaF3 tox
Oc1c(C(c2ccc(Cl)cc2)N2CCCC2)cc(Cl)c2cccnc12 (stereo not given),-2,4,51,33,11,12
O=C(Cc1ccccc1F)OCN1C(=O)c2ccccc2C1=O,-3,/,-14,-8,/,/
O=c1c(Cl)nc2cc(Cl)ccc2n1CCNc1ncc(C(F)(F)F)cc1Cl,-5,0,-33,110*,-6,8
CCCCOc1ccc(Br)cc1CSC(=N)N,3,30*,-10,-14,52*,34*
COC(=O)c1c(NC(=O)COc2ccc(Cl)cc2)sc2c1CC(C)(C)NC2(C)C,1,/,-10,83*,/,/
COc1ccccc1NS(=O)(=O)c1cccc(C(=O)NC2CCN(Cc3ccccc3)CC2)c1,/,/,/,83*,/,/
COc1ccc(-n2cc(-c3ccc(OC)c(OC)c3)[nH]c2=S)cc1,1,-4,-54,-7,-13,1
